The source made the active and inactive calls. The calls were made as follows: active = hit-call score of the fitted dose curve at least 0.9, where 1 is the maximum; inactive = score below 0.9.
Key:
Conditions in all cases: mRNA level, 48 h; actives raise or lower the signal
[1] = read-out: Cytochrome P450 (CYP2B6), CYP2B6 (gene 1555); experiment: LTEA_HepaRG_CYP2B6: Life Technologies and Expression Analysis (LTEA) Assay for Cytochrome P450 (CYP2B6) using HepaRG (AID 2283481)
In short: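 HepaRG cells plated 48 h, switched to serum-free induction medium, then dosed 48 h (8 points, half-log from 100 uM, 0.5% DMSO). RNA isolated; CYP2B6 expression measured by qRT-PCR; gain or loss fitted relative to DMSO.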

[2] = read-out: Cytochrome P450 2C19 (Homo sapiens) (UniProt P33261); experiment: LTEA_HepaRG_CYP2C19: Life Technologies and Expression Analysis (LTEA) Assay for CYP2C19 using HepaRG (AID 2283482)
In short: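 Transcript levels of CYP2C19 were quantified by qRT-PCR after HepaRG cells were treated for 48 hours with test chemicals up to 100 uM (eight half-log concentrations, 0.5% DMSO vehicle). Gain or loss of signal was fitted relative to DMSO.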

CYP2C8 (gene 1558) = experiment: LTEA_HepaRG_CYP2C8: Life Technologies and Expression Analysis (LTEA) Assay for CYP2C8 using HepaRG (AID 2283483)
In short: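 This is a transcriptional endpoint in HepaRG cultures: 48 h exposure, highest concentration 100 uM. CYP2C8 mRNA is quantified by TaqMan qRT-PCR.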

CYP2C9 (gene 1559) = experiment: LTEA_HepaRG_CYP2C9: Life Technologies and Expression Analysis (LTEA) Assay for CYP2C9 using HepaRG (AID 2283484)
In short: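 Eight-point concentration-response (highest 100 uM, half-log dilutions) in HepaRG cells for 48 h; CYP2C9 expression by qRT-PCR normalized to ACTB, GAPDH, POLR2A. Bidirectional fit, DMSO baseline.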

CYP2E1 (gene 1571) = experiment: LTEA_HepaRG_CYP2E1: Life Technologies and Expression Analysis (LTEA) Assay for CYP2E1 using HepaRG (AID 2283485)
In short: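 Assay uses 48 h exposure of HepaRG hepatic cells, eight concentrations to 100 uM. Expression of CYP2E1 is quantified by TaqMan qRT-PCR with ACTB, GAPDH and POLR2A normalization; curves fitted in both directions relative to vehicle.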

CYP4A11 (gene 1579) = experiment: LTEA_HepaRG_CYP4A11: Life Technologies and Expression Analysis (LTEA) Assay for CYP4A11 using HepaRG (AID 2283486)
In short: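 HepaRG, 48 h chem exposure, 8 conc (100 uM top, half-log), 0.5% DMSO vehicle; qRT-PCR readout, housekeeping-gene normalized; bidirectional curve fit vs DMSO baseline.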

[3] = read-out: Cytochrome P450 3A4 (Homo sapiens) (UniProt P08684); experiment: LTEA_HepaRG_CYP3A4: Life Technologies and Expression Analysis (LTEA) Assay for CYP3A4 using HepaRG (AID 2283487)
In short: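 In a human hepatic line (HepaRG), duplicate wells were treated 48 h with up to 100 uM chemical in half-log dilutions. Endpoint: CYP3A4 mRNA induction or loss relative to 0.5% DMSO vehicle, by qRT-PCR.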

[4] = read-out: DNA damage-inducible transcript 3 (DDIT3), DDIT3 (gene 1649); experiment: LTEA_HepaRG_DDIT3: Life Technologies and Expression Analysis (LTEA) Assay for DNA damage-inducible transcript 3 (DDIT3) using HepaRG (AID 2283488)
In short: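 Eight-point concentration-response (100 uM highest, half-log dilutions) in HepaRG, 48 h, duplicate wells. Endpoint: qRT-PCR mRNA, normalized (ACTB, GAPDH, POLR2A), bidirectional fitting with DMSO as baseline.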

[5] = read-out: Pro-epidermal growth factor (Homo sapiens) (UniProt P01133); experiment: LTEA_HepaRG_EGF: Life Technologies and Expression Analysis (LTEA) Assay for Epidermal growth factor (EGF) using HepaRG (AID 2283489)
In short: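 HepaRG, 48 h dosing, 100 uM top, half-log x8, 0.5% DMSO. Readout: TaqMan qRT-PCR (Fluidigm array), housekeeping-normalized. Gain or loss of signal fit vs DMSO.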

[6] = read-out: Early growth response protein 1 (EGR1) transcription factor, EGR1 (gene 1958); experiment: LTEA_HepaRG_EGR1: Life Technologies and Expression Analysis (LTEA) Assay for Early growth response protein 1 (EGR1) transcription factor using HepaRG (AID 2283490)
In short: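 EGR1 expression change in human HepaRG after 48 h chemical exposure, assessed by housekeeping-normalized qRT-PCR; concentration-response up to 100 uM, fitted in both directions against DMSO controls.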

[7] = read-out: Ezrin (EZR), EZR (gene 7430); experiment: LTEA_HepaRG_EZR: Life Technologies and Expression Analysis (LTEA) Assay for Ezrin (EZR) using HepaRG (AID 2283491)
In short: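 Gain or loss of EZR mRNA is scored relative to 0.5% DMSO in human HepaRG cultures treated 48 h with test chemicals in duplicate, eight half-log concentrations from 100 uM.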

CYP3A5 (gene 1577) = experiment: LTEA_HepaRG_CYP3A5: Life Technologies and Expression Analysis (LTEA) Assay for CYP3A5 using HepaRG (AID 2283493)
In short: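 Readout was CYP3A5 mRNA by qRT-PCR. HepaRG cultures were exposed for 48 h in serum-free induction medium to chemicals at up to 100 uM, and responses were fitted in both directions relative to DMSO vehicle.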

[8] = read-out: Cytochrome P450 4A22 (Homo sapiens) (UniProt Q5TCH4); experiment: LTEA_HepaRG_CYP4A22: Life Technologies and Expression Analysis (LTEA) Assay for Cytochrome P450 4A22 (CYP4A22) using HepaRG (AID 2283495)
In short: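 Readout is CYP4A22 transcript induction or loss, quantified by qRT-PCR and normalized to ACTB, GAPDH and POLR2A. Human HepaRG cells receive test chemicals for 48 h at eight half-log concentrations from 100 uM in 0.5% DMSO.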

[9] = read-out: Glutathione S-Transferase (GSTA2), GSTA2 (gene 2939); experiment: LTEA_HepaRG_GSTA2: Life Technologies and Expression Analysis (LTEA) Assay for Glutathione S-Transferase (GSTA2) using HepaRG (AID 2283497)
In short: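 Oxidative-stress marker GSTA2 is quantified by TaqMan qRT-PCR in HepaRG cultures treated 48 h across an eight-point range to 100 uM. Expression is normalized to endogenous controls and compared with 0.5% DMSO vehicle.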

[10] = read-out: Glutamate-cysteine ligase catalytic (GCLC), GCLC (gene 2729); experiment: LTEA_HepaRG_GCLC: Life Technologies and Expression Analysis (LTEA) Assay for Glutamate-cysteine ligase catalytic (GCLC) using HepaRG (AID 2283498)
In short: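 Oxidative-stress marker GCLC is measured as mRNA change in human HepaRG liver cells after 48 h chemical treatment in 0.5% DMSO, eight concentrations from 100 uM. Activity is fitted bidirectionally against vehicle.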

[11] = read-out: growth arrest and DNA damage 45 (GADD45G), GADD45G (gene 10912); experiment: LTEA_HepaRG_GADD45G: Life Technologies and Expression Analysis (LTEA) Assay for growth arrest and DNA damage 45 (GADD45G) using HepaRG (AID 2283499)
In short: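 Gain or loss of GADD45G mRNA, quantified by TaqMan qRT-PCR against three housekeeping genes, is fitted in both directions relative to 0.5% DMSO. Human HepaRG cultures receive test chemical for 48 h at up to 100 uM.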

[12] = read-out: Glutamate-cysteine ligase regulatory (GCLM), GCLM (gene 2730); experiment: LTEA_HepaRG_GCLM: Life Technologies and Expression Analysis (LTEA) Assay for Glutamate-cysteine ligase regulatory (GCLM) using HepaRG (AID 2283500)
In short: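 In this multiplexed HepaRG gene-expression assay, GCLM mRNA change after 48 h treatment (8 concentrations, max 100 uM) was scored against DMSO by bidirectional curve fitting.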

[13] = read-out: Cytochrome P450 7A1 (Homo sapiens) (UniProt P22680); experiment: LTEA_HepaRG_CYP7A1: Life Technologies and Expression Analysis (LTEA) Assay for Cytochrome P450 7A1 (CYP7A1) using HepaRG (AID 2283496)
In short: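 Using 0.5% DMSO as vehicle and baseline, chemicals were tested in duplicate over an 8-point range from 100 uM on HepaRG cells for 48 h; qRT-PCR signals were normalised to ACTB, GAPDH and POLR2A.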

Measured: AC50

Chain of Cytochrome P450 2C19 (Homo sapiens) (P33261 whole entry, looked up): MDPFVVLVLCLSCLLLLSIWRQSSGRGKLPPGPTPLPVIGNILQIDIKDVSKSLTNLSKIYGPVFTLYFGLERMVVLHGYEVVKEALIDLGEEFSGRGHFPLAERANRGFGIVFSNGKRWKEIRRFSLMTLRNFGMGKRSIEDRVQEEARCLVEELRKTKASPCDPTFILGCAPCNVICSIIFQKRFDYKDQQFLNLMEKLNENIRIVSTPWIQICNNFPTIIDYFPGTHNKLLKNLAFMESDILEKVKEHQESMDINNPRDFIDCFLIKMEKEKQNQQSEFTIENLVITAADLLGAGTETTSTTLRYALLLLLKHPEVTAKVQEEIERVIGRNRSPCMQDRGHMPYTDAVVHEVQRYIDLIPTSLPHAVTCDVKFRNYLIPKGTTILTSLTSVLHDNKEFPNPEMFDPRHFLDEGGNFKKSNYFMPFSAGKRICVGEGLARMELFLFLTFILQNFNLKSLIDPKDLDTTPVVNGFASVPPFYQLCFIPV
Chain of Cytochrome P450 3A4 (Homo sapiens) (P08684 whole entry, looked up): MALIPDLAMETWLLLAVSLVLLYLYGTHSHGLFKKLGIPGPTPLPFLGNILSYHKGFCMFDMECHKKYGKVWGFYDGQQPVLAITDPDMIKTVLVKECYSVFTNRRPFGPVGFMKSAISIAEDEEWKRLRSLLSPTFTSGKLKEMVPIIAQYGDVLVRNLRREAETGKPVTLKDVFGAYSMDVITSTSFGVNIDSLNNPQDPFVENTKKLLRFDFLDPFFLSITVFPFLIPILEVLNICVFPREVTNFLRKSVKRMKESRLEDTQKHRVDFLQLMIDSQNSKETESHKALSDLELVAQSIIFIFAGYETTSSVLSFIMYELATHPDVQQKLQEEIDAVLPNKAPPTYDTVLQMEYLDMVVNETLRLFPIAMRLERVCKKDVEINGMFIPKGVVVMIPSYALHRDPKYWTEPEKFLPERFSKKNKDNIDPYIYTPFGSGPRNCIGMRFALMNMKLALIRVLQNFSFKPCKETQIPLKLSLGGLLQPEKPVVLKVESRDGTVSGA

COC(=O)NC(=S)Nc1ccccc1NC(=S)NC(=O)OC
inactive: CYP2C8 (gene 1558) | CYP2C9 (gene 1559) | CYP4A11 (gene 1579) | [4] | [5] | [6] | [7] | CYP3A5 (gene 1577) | [8] | [9] | [10] | [11] | [12]
active: [1] 9.55 µM | [2] 13.7 µM | CYP2E1 (gene 1571) 26.8 µM | [3] 6.29 µM

CCOc1nc(F)cc2nc(S(=O)(=O)Nc3c(Cl)cccc3Cl)nn12
inactive: [2] | CYP2C8 (gene 1558) | CYP2C9 (gene 1559) | CYP4A11 (gene 1579) | [4] | [5] | [6] | [7] | CYP3A5 (gene 1577) | [8] | [9] | [10] | [11] | [12]
active: [1] 13.2 µM | CYP2E1 (gene 1571) 20.3 µM | [3] 1.85 µM | [13] 36.7 µM

From PubChem BioAssay (EPA / NIEHS)
